In PubChem BioAssay AID624330 (Southern Research Specialized Biocontainment Screening …, 2012):
Hit rate of the full screen: of about 340,000 compounds, about 2,100 (0.62%) were called active.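 How the source made its calls: active means first-screen hits whose inhibition reached a set limit at any dose in the follow-up dose series; inconclusive means inhibition above the set first-screen limit but never retested; inactive means the rest.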 These entries were drawn from the full list. Measured potencies and affinities stand elsewhere.

target: Rac GTPase-activating protein 1 (Homo sapiens) (UniProt Q9H0H5); assay: blockers of MgcRacGAP-driven Rac1 GTP hydrolysis – biochemical, ADP Hunter fluorescence, primary and confirmatory, confirmation (AID 624330); settings: MgcRacGAP-stimulated Rac1 GTP hydrolysis, at 30 µM, active compounds read high, GST-tagged Rac1 F28L mutant substrate;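 further: fluorescence reports GDP produced by GAP-driven GTP hydrolysis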
Sequence (Q9H0H5 whole entry, looked up): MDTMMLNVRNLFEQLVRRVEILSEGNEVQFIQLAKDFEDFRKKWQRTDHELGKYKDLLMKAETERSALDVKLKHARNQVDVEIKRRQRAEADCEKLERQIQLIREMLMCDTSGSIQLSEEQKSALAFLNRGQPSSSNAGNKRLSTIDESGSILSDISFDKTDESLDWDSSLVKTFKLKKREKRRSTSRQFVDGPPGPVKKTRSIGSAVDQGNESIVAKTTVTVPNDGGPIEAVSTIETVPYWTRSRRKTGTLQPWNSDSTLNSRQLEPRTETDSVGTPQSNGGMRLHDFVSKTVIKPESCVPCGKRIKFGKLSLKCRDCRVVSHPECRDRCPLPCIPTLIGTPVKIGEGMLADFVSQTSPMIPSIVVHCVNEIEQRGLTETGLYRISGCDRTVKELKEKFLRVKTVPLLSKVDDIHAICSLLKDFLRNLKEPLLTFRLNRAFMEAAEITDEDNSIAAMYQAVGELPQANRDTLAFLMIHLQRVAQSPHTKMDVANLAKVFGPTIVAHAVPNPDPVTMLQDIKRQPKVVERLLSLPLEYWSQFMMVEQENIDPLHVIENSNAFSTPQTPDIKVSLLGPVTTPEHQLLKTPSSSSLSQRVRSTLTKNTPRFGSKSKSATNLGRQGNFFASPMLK

inhibition, inactive:
COc1cc(OC)cc(C(=O)N2CCN(C3CCN(Cc4ccccc4)CC3)CC2)c1 29%, CCOC(=O)C1CCN(Cc2ccc(OC)c(OCc3ccccc3)c2)CC1 27.7%, COc1ccccc1C(=O)N1CCN(C2CCN(Cc3ccccc3)CC2)CC1 19.4%, CCOC(=O)C1CCN(Cc2ccc(OCc3ccccc3)c(OC)c2)CC1 15.7%, COc1ccc(C(=O)N2CCN(C(=O)Cc3ccccc3)CC2)cc1OC 3.19%, COc1cc(C(=O)N2CCN(CCCc3ccccc3)CC2)cc(OC)c1OC 15.2%, COc1ccc(C(=O)N2CCN(C3CCC(c4ccccc4)CC3)CC2)cc1OC (stereo unspecified) 23.6%, CCc1ccc(CN2CCN(C(=O)c3cccc(OC)c3OC)CC2)cc1 23.3%, CCn1c(Cc2cccs2)nnc1SCC(=O)Nc1ccc(OC)c(OC)c1 7.07%, O=C(CCCn1c(=O)oc2ccccc21)N1CCc2ccccc2C1 8.41%, O=C(CSc1nccc(=O)[nH]1)Nc1cccc2ccccc12 8.22%, Cc1cc(C)cc(NS(=O)(=O)c2ccc3[nH]c(=O)ccc3c2)c1 6.34%, CCCCN(C(=O)c1cccc(-c2ccc(OC(C)=O)cc2)c1)c1c(N)n(CCC)c(=O)[nH]c1=O 8.17%, CCc1c(C)c2ccc(O)c(CN(C)C)c2oc1=O 3.54%, CC(C)c1cc(C(F)(F)F)n2nc(C(=O)Nc3ccc(-n4cnnn4)cc3)cc2n1 0.65%, CCc1cc(C(=O)N2CCCC(CNC(=O)c3ccc(-c4ccccc4)cc3)C2)no1 (stereo unspecified) 1.46%, O=C(COC(=O)c1ccc(O)cc1O)Nc1cccc2ccccc12 4.44%, CC12CCC(=O)C=C1C(F)CC1C2C(O)CC2(C)C1CCC2(O)C(=O)CO (stereo unspecified) -2.17%, COc1ccc(C2Nc3cccc4cccc(c34)N2)cc1 16%, COc1ccc(Br)cc1C1Nc2cccc3cccc(c23)N1 13.1%, Oc1ccccc1C1Nc2cccc3cccc(c23)N1 26.2%, COc1cc(C2Nc3cccc4cccc(c34)N2)cc(OC)c1O 12.2%, O=C(Oc1cccc2cccnc12)c1ccco1 12.4%, COCC(=O)N(Cc1cc2cc(C)ccc2[nH]c1=O)c1ccc(C)c(C)c1 16.2%, O=[N+]([O-])c1ccc(Cl)c(S(=O)(=O)/N=C(/c2ccccc2)N2CCOCC2)c1 2.34%, Cc1ccccc1C(=O)N1CCC(C(=O)NCc2ccc(Cl)cc2)CC1 8.11%, CC(OC(=O)CC1CCCCC1)C(=O)Nc1ccc(S(N)(=O)=O)cc1 (stereo unspecified) 1.14%, CC(=O)c1ccc(NS(=O)(=O)c2c(C)cc(C)cc2C)cc1 2%, Cc1cc(C)c(C)c(S(=O)(=O)Nc2ccc(OCC(=O)O)cc2)c1C -3.75%, Cc1cc(C)c(C)c(S(=O)(=O)Nc2ccc(C(N)=O)cc2)c1C 13.9%, Cc1cc(C)c(S(=O)(=O)Nc2ccccc2)c(C)c1 -2.09%, O=C(NC1CC1)c1ccc(CN(c2ccccc2)S(=O)(=O)c2ccccc2)cc1 5.44%, O=C(Nc1cccc(-c2ccc(N3CCOCC3)nn2)c1)c1ccc(Cl)cc1 3.67%, CCc1c(C)nc(SCC(=O)N2CCN(c3ccccc3)CC2)[nH]c1=O 13%, Cc1ccc(N=Cc2cc(Cc3ccccc3Cl)cc([N+](=O)[O-])c2O)c(O)c1 20.2%, O=[N+]([O-])c1cc(Cc2ccccc2)cc(C=Nc2ccc(N3CCOCC3)cc2)c1O 27.8%, O=C(COC(=O)c1cnccn1)NCCc1ccc(Cl)cc1 8.82%, CCOc1ccc(C(=O)NNC(=O)C2CC(=O)N(c3ccc(C)cc3)C2)cc1 (stereo unspecified) 5.17%, Clc1cnc(N/N=C/c2ccncc2)c(Cl)c1 3.41%, Clc1nccnc1N/N=C/c1ccc(Br)cc1 13.4%, O=C(O)c1ccc(/C=N/Nc2ncc(Cl)cc2Cl)cc1 2.45%, Oc1ccccc1/C=N/Nc1nccnc1Cl 5.4%, Fc1ccc(/C=N/Nc2nccnc2Cl)cc1 15.7%, Oc1ccc(/C=N/Nc2ccnc3cc(Cl)ccc23)c(O)c1 17.9%, CCC(NC(=O)c1ccccc1NC(=O)C(C)(C)C)C(=O)N1CCCC1 (stereo unspecified) 7.5%, CCN(C(=O)CSc1nc2cc(S(=O)(=O)N(CC)CC)ccc2n1CC)C1CCS(=O)(=O)C1 (stereo unspecified) 0.8%, COCCN(C(=O)c1cccc(-n2cnnn2)c1)c1c(N)n(CC(C)C)c(=O)[nH]c1=O 5.99%, CCc1cc(C(=O)N2CCN(S(=O)(=O)c3ccc(Cl)cc3)CC2)sc1C 1.55%, O=C(c1cc(S(=O)(=O)N2CCCCC2)ccc1N1CCOCC1)N1CCN(Cc2ccccc2)CC1 7.61%, NC(=S)NNC(=O)[C@@H]1CCCC[C@@H]1C(=O)O 11.2%, C=CCOc1cccc(/C=N/NC(=O)CN2CCCCC2)c1 8.26%, O=C(C[C@H]1C/C=C\C[C@@H](Cc2ccc(F)cc2)C(=O)OC[C@H]2CCCN2C1=O)N[C@@H](CO)Cc1ccccc1 4.35%, CC(NC(=O)c1cccc(C(F)(F)F)c1)C1CCCO1 (stereo unspecified) 6.29%, CC1OC(OCC2OC(Oc3c(-c4ccc(O)cc4)oc4cc(O)cc(O)c4c3=O)C(O)C(O)C2O)C(O)C(O)C1O (stereo unspecified) 7.46%, O=c1cc(-c2ccc(O)cc2)oc2c([C@@H]3O[C@H](CO)[C@@H](O)[C@H](O)[C@H]3O)c(O)c([C@@H]3O[C@H](CO)[C@@H](O)[C@H](O)[C@H]3O)c(O)c12 5.95%, O=c1c2cc(O)c(O)cc2oc2cc(O)c(C3OC(CO)C(O)C(O)C3O)c(O)c12 (stereo unspecified) 23.9%, O=c1cc(-c2ccc(O)cc2)oc2cc(O)c([C@@H]3O[C@H](CO)[C@@H](O)[C@H](O)[C@H]3O)c(O)c12 4.21%, COc1ccc(-c2cc(=O)c3c(O)cc(OC4OC(COC5OC(C)C(O)C(O)C5O)C(O)C(O)C4O)cc3o2)cc1O (stereo unspecified) 4.67%, O=c1cc(-c2ccc(O)cc2)oc2cc(O)c(C3OC(CO)C(O)C(O)C3O)c(O)c12 (stereo unspecified) 12.2%, CCn1ncc([N+](=O)[O-])c1C(=O)Nc1c(C)nn(Cc2ccc(F)cc2)c1C -5.73%, CN(C)S(=O)(=O)N1CCN(Cc2ccccc2)CC1 -9.47%, COc1cccc(C(=O)NC2(C(F)(F)F)N=C3SCCN3C2=O)c1 (stereo unspecified) 8.58%, COc1ccc(C(=O)N/N=C(/C)c2cccc(NC(=O)c3ccccc3F)c2)cc1 6.03%, Cc1nc2ccccc2c(=O)n1NC(=O)Cc1ccc(Br)cc1 1.21%, C=CCc1c(C)nc(-c2ccccc2)nc1Nc1ccccc1O -2.42%, C=CCc1c(C)nc(-c2ccccc2)nc1N/N=C/c1ccccc1 9.45%, COc1ccc(NC(=O)CN2C(=O)C(C)Oc3ccccc32)c(OC)c1 (stereo unspecified) 9.91%, CC(C)(C)C(=O)NCc1ccc(C(=O)CSc2nnc3n2CCCCC3)s1 9.14%, CCOc1ccc(C(CC(=O)O)NC(=O)c2ccco2)cc1OC (stereo unspecified) 5.75%, Oc1cccc(C=NNc2ccccn2)c1 2.05%, Cc1cc(N/N=C/c2ccc(O)cc2O)c2ccccc2n1 -8.64%, Oc1ccc(/C=N/Nc2ccc3ccccc3c2)c(O)c1 9.51%, COc1cccc(/C=N/Nc2cc(Cl)nc(C)n2)c1O -19.7%, Oc1ccc(/C=N/Nc2cccc3cccnc23)c(O)c1 0.03%, Cc1cc(N/N=C/c2ccc(O)cc2O)nc(-c2ccccc2O)n1 9.61%, Cc1ccc(-c2c(C(=O)NC(C)C)oc(=O)c3ccccc23)cc1 5.65%, CCCCSc1ncnc2c1ncn2C1CCCCO1 (stereo unspecified) 0.67%, CC12CCC(C(=O)Nc3cc(Cl)ccc3Cl)(C(Br)C1=O)C2(C)C (stereo unspecified) 8%, CC(=O)/C(=C/N(C)C)Sc1ccc(C)cc1 -4.58%, COC(=O)[C@@]12CCCN1[C@H](c1ccc(-c3ccccc3)cc1)[C@@H]1C(=O)N(C)C(=O)[C@@H]12 10.8%, O=C(COC(=O)CCS(=O)(=O)c1ccc(Cl)cc1)Nc1ncc(Cl)cc1Cl -0.72%, NC1=NC(=O)S/C1=C\c1ccc(F)cc1 -6.63%, C=CCOc1ccc(/C=C2\SC(N)=NC2=O)cc1OC 7.81%, COc1ccc(/C=C2\SC(=O)N=C2N)cc1OC -3.06%, CCN=C1S/C(=C\c2ccc(OCC)c(OC)c2)C(=O)N1CC 2.65%, CCOc1ccc(N2C(=O)S/C(=C\c3ccc(O)c(OCC)c3)C2=O)cc1 9.4%, NC1=NC(=O)/C(=C\c2ccc(O)c([N+](=O)[O-])c2)S1 2.32%, CCN=C1S/C(=C\c2cc(OCC)c(O)cc2Br)C(=O)N1CC 14.2%, CC(C)(C)c1ccc(/C=C2\SC(=O)N=C2N)cc1 2.11%, C/C=C/c1ccc(OCCN2CCc3ccccc3C2)c(OC)c1 17.9%, Cc1ccc(C)c(NC(=O)CN(C)C(=O)c2cc([N+](=O)[O-])ccc2N2CCOCC2)c1 5.45%
